Shown are actives, neighbours in structure and some others; about 4.7% of the full set was active somewhere.
NTMT1 inhibitor = Primary qHTS for Inhibitors of N-terminal methyltransferase 1 (NTMT1): MTaseGlo Assay. N-terminal Xaa-Pro-Lys N-methyltransferase 1 (Homo sapiens), Q9BV86. NTMT1 MTase-Glo SAH luminescence, purified enzyme. hit rate 2.5% among 59,000. Potency, µM (highest dose often 114 µM), without a hit: at the top dose activity change, negative = inhibition, hits mostly inhibitors;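 further: potency means the concentration at half of the fitted maximal effect; plate controls were DMSO vehicle for no effect and no enzyme for full effect; nearly all actives have a fitted effect of over 65% in size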
FH mod = Identification of activators of human fumarate hydratase by quantitative high-throughput screening; Potency, µM (highest dose often 79.9 µM), for inactives: top-dose activity change, negative = inhibition, actives largely listed as inhibitors; FH coupled MDH/diaphorase resazurin fluorescence, 15 min; hit rate 0.22% among 54,000; AID 1347055, 2019; Fumarate hydratase, mitochondrial (Homo sapiens), P07954; further: potency means the concentration at half of the fitted maximal effect; on the % scale 0 is the no-effect control and ±100 the full control effect; the screen sought activators but most active calls are inhibition curves; nearly all actives have a fitted effect of over 45% in size
Target sequence (P07954 whole entry, looked up): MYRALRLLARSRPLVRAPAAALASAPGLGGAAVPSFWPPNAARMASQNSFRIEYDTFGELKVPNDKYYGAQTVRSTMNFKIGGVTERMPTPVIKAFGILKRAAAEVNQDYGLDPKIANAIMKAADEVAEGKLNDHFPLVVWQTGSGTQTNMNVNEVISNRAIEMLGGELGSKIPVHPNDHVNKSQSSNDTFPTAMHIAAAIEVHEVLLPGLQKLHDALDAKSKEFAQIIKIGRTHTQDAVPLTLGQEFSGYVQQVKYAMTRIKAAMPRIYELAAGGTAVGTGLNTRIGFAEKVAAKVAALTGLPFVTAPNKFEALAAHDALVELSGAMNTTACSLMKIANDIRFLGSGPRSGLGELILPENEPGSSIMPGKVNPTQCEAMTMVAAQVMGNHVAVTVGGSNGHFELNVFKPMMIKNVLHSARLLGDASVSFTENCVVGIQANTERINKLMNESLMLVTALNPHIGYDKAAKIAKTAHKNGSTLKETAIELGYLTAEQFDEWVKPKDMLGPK
HTT-AS act = Primary qHTS for Identification of Small Molecule Activators of Huntingtin-Antisense Promoter Activity. Potency, µM (titrated, usually from 57.5 µM), inactives show at the highest dose activity change, positive = activation, hits mostly activators. HEK293 HTT-AS promoter firefly luciferase reporter, 24 h; response scale: percent change from vehicle, -100% = no light. hit rate 0.24% among 48,000; further: potency means the concentration at half of the fitted maximal effect; nearly all actives have a fitted effect of over 55% in size
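HEK293 cells carrying firefly luciferase reporters were seeded at 2,500 per well in Opti-MEM and cultured for 24 h. They were then treated with compounds at up to 57.5 uM final for 24 h at 37 degrees C before Dual-Glo luminescence readout.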
HTT prom inh = Primary qHTS for Identification of Small Molecule Inhibitors of Huntingtin Promoter Activity; hit rate 0.93% among 48,000; AID 1508623, 2021; Potency, µM (top dose mostly 57.5 µM), without a hit: top-dose activity change, negative = inhibition, actives largely listed as inhibitors; HEK293 HTT promoter firefly luciferase reporter, 24 h; further: potency means the concentration at half of the fitted maximal effect; nearly all actives have a fitted effect of over 50% in size
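Luminescence was read after Dual-Glo reagent and a 10 min room-temperature incubation. Values were normalized to vehicle (0% activity) and zero RLU (-100% activity). Reporter HEK293 cells had been exposed to compounds (up to 57.5 uM final) for 24 h.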
GPR32 ag = qHTS for Agonists of Human Resolvin D1 Receptor DRV1; Probable G-protein coupled receptor 32 (Homo sapiens), O75388; CHO-K1 GPR32 beta-arrestin PathHunter luminescence, 90 min; zero percent set by DMSO-only wells; activation, % at 76.9 µM; hit rate 2.5% among 48,000; AID 1346428, 2018;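 active means activation of at least 60% and not above a set upper limit, about 1 call in 100 departs from these limits; inconclusive means activation of 40% to 60%, or above that upper limit; inactive means activation under 40%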; further: 0% is about no effect
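Agonism was scored by beta-Gal fragment complementation (chemiluminescent read, 1 h detection at ambient temperature) reporting beta-arrestin binding to GPR32 in engineered CHO-K1 cells. Compound treatment lasted 90 min at 37 C, normalized to a DMSO basal control.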
Numbers without * were called inactive; u = inconclusive; x = no result shown; ! = a repeat was not active; [ ] = remark or other dose. Unless noted, the call rests on the fitted dose curve; in most records, active means well fitted curve in the direction sought with a large enough effect; inconclusive means small, poorly fitted or top-dose-only effect, or another doubt; inactive means no such curve, though single readings can be large; an effect the other way counts as inactive or inconclusive.

SMILES | NTMT1 inhibitor | FH mod | HTT-AS act | HTT prom inh | GPR32 ag
Cc1ccc(-c2ccc(=O)n(CC(=O)NCCc3cnc[nH]3)n2)cc1 | 17% | x | x | x | x
CC(C)N(CCCNC(=O)Nc1ccc(C(C)(C)C)cc1)C[C@H]1O[C@@H](n2cc(Br)c3c(N)ncnc32)[C@H](O)[C@H]1O | 19µM* | 2%[53.3 µM] | -74% | u | x
NC(=O)C1(N2CCCCC2)CCN(CCCN2c3ccccc3CCc3ccc(Cl)cc32)CC1 | -4%[57.5 µM] | -14%[53.3 µM] | -38% | u | u
CCCCN(CC)CCNC(=O)CN1C(=O)COc2ccc(S(=O)(=O)N3CCOCC3)cc21 | 9% | 6% | -9% | -16% | -8
CC(C)c1c2cc(-c3ccnc(NC4CCC(NC5CCOCC5)CC4)n3)ccc2nn1C (centres undefined) | 45µM* | -1% | x | x | x
CCOc1ccc(Cc2nccc3cc(OCC)c(OCC)cc23)cc1OCC | -20%[57.5 µM] | -4%[53.3 µM] | -53% | u | 88*
O=C(Nc1cccnc1)c1cccs1 | -6% | x | x | x | x
O=C(Nc1ccc(C(F)(F)F)cc1)c1cc(S(=O)(=O)NC2CCCCCC2)ccc1F | 9% | u | -75% | 28µM* | 5
CCc1ccc(NC(=O)Cn2nc3c4ccccc4n(Cc4ccccc4)cc-3c2=O)cc1 | -8% | 0% | -7% | -8% | 84*
Cc1ccccc1CNC(=O)c1ccc(CN2CC(=O)N3CCCCC3C2=O)cc1 (centres undefined) | 0% | 2% | -21% | -19% | -4
Cc1ccc2nc(-c3cccc(NC(=O)CSc4ccc(Cl)cc4)c3)oc2c1 | 5% | -5% | u | 29% | -25
CCOC(=O)c1c(C)n(-c2ccccc2)c2ccc(OC(=O)c3ccccc3)cc12 | 0% | -16% | -71% | 20µM* | -33
O=C(CC(c1cccs1)N1Cc2ccccc2C1=O)Nc1cccc(F)c1 (centres undefined) | 5% | 3% | -35% | u | 61*
COc1ccc(-n2nc3c(N4CCCC(C(=O)NCc5ccc(C)cc5)C4)nnc(C)c3c2C)cc1 (centres undefined) | u | -25% | -64% | -19% | 111*
CC1=C(c2ccc(C(C)C)cc2)S(=O)(=O)N=C1N1CCC(C(=O)NCCc2ccco2)CC1 | -2% | 3% | -28% | u | 64*
O=C(Nc1ccc(F)c(C(F)(F)F)c1)Nc1nc(-c2ccncc2)cs1 | 4%[57.5 µM] | x | x | x | x
COCCCNC(=O)CCc1c(C)nc2cc(-c3ccc(Cl)cc3)nn2c1C | -4% | -11% | -78% | u | 4
CCc1ccc(C2=C(C)C(N3CCC(C(=O)Nc4ccc(F)cc4)CC3)=NS2(=O)=O)cc1 | -1% | 4% | -27% | u | 74*
CCCOCc1cc(CN2CCN(c3cccc(Cl)c3)CC2)c(O)c2ncccc12 | 16% | u | -38% | 8.9µM* | -7
CCOC(=O)c1cc(S(=O)(=O)NCc2ccc(F)cc2)[nH]n1 | u | -4% | -12% | -18% | -16
Cc1oc(-c2ccc(C(=O)NCCC(C)C)cc2)nc1CN1CCc2ccccc21 | 2% | -14% | -47% | u | -1
CC(C)c1ccc(NC(=O)CSC2=Nc3ccccc3C3=NC(CCC(=O)NCc4ccco4)C(=O)N23)cc1 (centres undefined) | 14% | -11% | 25% | 11% | 1
Cc1ccc(CN2C(=O)C(O)(c3c(C)[nH]c4ccccc34)c3ccccc32)cc1 (centres undefined) | u | u | -20% | -15% | 70*
NC[C@H]1O[C@@H](n2cnc3c(N)ncnc32)[C@H](O)[C@@H]1O | x | -22%[53.3 µM] | x | x | 3
CC(C)(C)OC(=O)N1CCC(c2c(C(=O)Nc3ccc4c(c3)OCO4)cnn2-c2ccc(F)cc2F)CC1 | 7% | -19% | 5% | 10% | -23
SMILES | NTMT1 inhibitor | FH mod | HTT-AS act | HTT prom inh | GPR32 ag
COc1cccc(CNC(=O)Cn2c(SCC(=O)Nc3ccc(C)c(C)c3)nc3ccccc32)c1 | u | 13% | 0% | -21% | 113*
Cc1c(CCNC(=O)c2ccco2)sc2nc(-c3ccc(F)cc3)nn12 | 7% | -16% | -11% | -28% | -12
CCOC(=O)c1[nH]c(C)c(CCC(=O)Nc2cccc(C(F)(F)F)c2)c1C | -9% | -14% | -14% | -20% | -11
CC(=O)Nc1sc2c(c1-c1nc3ccccc3s1)CCN(C(=O)OC(C)(C)C)C2 | -1% | x | x | x | x
CC(=O)c1ccc(N2CCN(C(=O)Nc3ccc(C)cc3)CC2)cc1 | -2% | -5% | -24% | u | 2
CCN(CC)CCN(Cc1ccc(-c2ccc(C(F)(F)F)cc2)cc1)C(=O)Cn1c(SCc2ccc(F)cc2)nc(=O)c2c1CCC2 | u | -28% | x | x | x
Cc1ccc(Cl)cc1N1CCN(C(=O)Cn2c(-c3cccs3)cc3cc(F)ccc32)CC1 | 13% | -2% | -15% | -24% | 3
COC(=O)c1cc(NC(=O)Cn2nc(-c3ccc(C)c(C)c3)ccc2=O)cc(C(=O)OC)c1 | -3% | -6% | -6% | -9% | -4
Cc1cc(F)ccc1NC(=O)c1sc2nc(-c3cccs3)ccc2c1N | -1% | -11% | -12% | -11% | 67*
Cc1c(Cl)cccc1NS(=O)(=O)c1ccc2[nH]cc(C(=O)NC3CCCC3)c(=O)c2c1 | 0% | u | -47% | u | 101*
COc1cc(OC)cc(-c2cc3nc(C)c(CCC(=O)Nc4ccc(F)c(Cl)c4)c(C)n3n2)c1 | -16% | -11% | -83% | 1.6µM* | -12
CN(C(=O)c1cc2c(=O)n3ccccc3nc2n1C)c1ccccc1 | u | 4% | 5.6µM* | 83% | -16
Cc1ccc(CSc2nc3ccc(NC(=O)COc4ccccc4)cc3s2)cc1 | 11% | 3% | -9% | 0% | 74*
CCn1c(=O)sc2cc(NS(=O)(=O)c3ccc(F)c(C)c3)ccc21 | 20% | -15% | -52% | 14µM* | 18
CC(=O)Nc1ccc2nc(SCCOc3ccc(C)cc3)sc2c1 | u | 0% | -7% | -6% | 45
CCCN(c1ccccc1CC)S(=O)(=O)c1ccc2c(c1)CC(C)N2C(=O)C1CC1 (centres undefined) | 7% | u | -58% | 22µM* | -20
CCOc1ccc(NC(=O)CSc2nnc(CNC(=O)C34CC5CC(CC(C5)C3)C4)n2CC)cc1 | 89µM* | -7% | -28% | -27% | 13
Oc1ccc(C2CNCc3sccc32)cc1O (centres undefined) | x | 8.9µM* | x | x | 6
Cc1ccccc1NS(=O)(=O)c1ccc2[nH]cc(C(=O)NC3CCCCC3)c(=O)c2c1 | -17% | u | -33% | u | -9
COc1ccc(-c2nc(CSCC(=O)NCc3ccccc3Cl)c(C)o2)cc1OC | -6% | -11% | -33% | u | -24
